{"source": "PubChem BioAssay", "note": "Results with a measured potency or affinity are listed apart. Calls of active or inactive are those of the source. The rule behind the calls is not given here."}
{"test": "OVCAR8 cell viability loss – plate reader, dry powder samples, PAX8 project, dose response (AID 743197)", "conditions": "series mostly up to 35 µM"}
{"smiles": "C[C@H]1CCCCO[C@@H](CN(C)C)[C@@H](C)CN([C@@H](C)CO)C(=O)c2cc(NC(=O)Nc3ccc(C(F)(F)F)cc3)ccc2O1", "outcome": "inactive"}
{"smiles": "C[C@H](CO)N1C[C@H](C)[C@@H](CN(C)Cc2ccc(-c3ccccc3)cc2)Oc2ccc(NC(=O)Cc3ccccc3)cc2CC1=O", "outcome": "inactive"}
{"smiles": "C[C@H](CO)N1C[C@H](C)[C@H](CN(C)C(=O)NC2CCCCC2)Oc2cc(C#Cc3ccc(F)cc3)ccc2S1(=O)=O", "outcome": "inactive"}
{"smiles": "O=C(Nc1ccc(C(F)(F)F)cc1)N1C[C@@H]2N[C@H](C1)C2c1ccc(-c2ccccc2)cc1", "note": "(stereo not given in full)", "outcome": "inactive"}
{"smiles": "C[C@@H]1CCCCO[C@H](CN(C)Cc2ccc(C(F)(F)F)cc2)[C@H](C)CN([C@@H](C)CO)C(=O)c2cc(NC(=O)Nc3ccc(F)cc3)ccc2O1", "outcome": "inactive"}
{"smiles": "Cc1ccc(S(=O)(=O)Nc2ccc3c(c2)C(=O)N([C@@H](C)CO)C[C@@H](C)[C@@H](CN(C)Cc2ccc(C(F)(F)F)cc2)OCCCC[C@H](C)O3)cc1", "outcome": "inactive"}
{"smiles": "C[C@H](CO)N1C[C@H](C)[C@H](CN(C)C(=O)NC2CCCCC2)OCCCC[C@H](C)Oc2ccc(NC(=O)Nc3ccc(C(F)(F)F)cc3)cc2C1=O", "outcome": "inactive"}
{"smiles": "C[C@@H]1CN([C@@H](C)CO)S(=O)(=O)c2ccc(C#Cc3ccc(F)cc3)cc2O[C@H]1CN(C)C(=O)NC1CCCCC1", "outcome": "inactive"}
{"smiles": "C[C@@H]1CN([C@@H](C)CO)C(=O)Cc2cc(NC(=O)c3ccncc3)ccc2O[C@@H]1CN(C)Cc1ccc(-c2ccccc2)cc1", "outcome": "inactive"}
{"smiles": "Cc1ccc(S(=O)(=O)Nc2ccc3c(c2)C(=O)N([C@@H](C)CO)C[C@@H](C)[C@@H](CN(C)Cc2ccc(Cl)c(Cl)c2)OCCCC[C@@H](C)O3)cc1", "outcome": "inactive"}
